# Results taken from PubChem BioAssay (NCATS).
# Values without a mark were called inactive. For some of these results: Results with a measured potency or affinity are listed apart. The source made the active and inactive calls. The rule behind the calls is not given here.
# Tests used:
# [1] = Ebola virus entry assay, green fluorescence channel
# [2] = Ebola virus entry assay, blue channel fluorescence
# [3] = Ebola virus entry assay, ratio channel
# [4] = Ebola virus entry assay, reporter ratio channel; Channel type: primary
# Throughout, for efficacy: 0% is about no effect.
SMILES,efficacy [1] [%],AC50 [2],AC50 [3],AC50 [4],outcome [3],outcome [2],outcome [4]
CCCCCCCCCCCCCCCC[N+](C)(C)Cc1ccccc1,-178,31.6 µM (active),22.4 µM (active),22.4 µM (active),,,
c1ccc(CN(CC2=NCCN2)c2ccccc2)cc1,60.7,39.8 µM (active),,39.8 µM (active),inactive,,
Cc1ccc2c(Br)cc(Br)c(O)c2n1,99.5,35.5 µM (active),39.8 µM (active),39.8 µM (active),,,
C[C@H]1O[C@@H](O[C@H]2CC[C@@]3(C)[C@H](CC[C@@H]4[C@@H]3C[C@@H](O)[C@]3(C)[C@@H](C5=CC(=O)OC5)CC[C@]43O)C2)C[C@H](O)[C@@H]1O[C@H]1C[C@H](O)[C@H](O[C@H]2C[C@H](O)[C@H](O[C@@H]3O[C@H](CO)[C@@H](O)[C@H](O)[C@H]3O)[C@@H](C)O2)[C@@H](C)O1,-58.9,1.58 µM (active),0.891 µM (active),0.891 µM (active),,,
O=C(c1ccc(F)cc1)C1CCN(CCn2c(=O)[nH]c3ccccc3c2=O)CC1,78.1,28.2 µM (active),17.8 µM (active),17.8 µM (active),,,
Cc1nc2sccn2c(=O)c1CCN1CCC(=C(c2ccc(F)cc2)c2ccc(F)cc2)CC1,82.1,17.8 µM (active),15.8 µM (active),15.8 µM (active),,,
CCCCCCCCCCCCCCCC[n+]1ccccc1,-209,20 µM (active),14.1 µM (active),14.1 µM (active),,,
NC(=NCCCCCCN=C(N)/N=C(\N)Nc1ccc(Cl)cc1)/N=C(\N)Nc1ccc(Cl)cc1,-197,39.8 µM (active),,39.8 µM (active),inactive,,
NCCNc1cccc2ccccc12,85.8,39.8 µM (active),25.1 µM (active),25.1 µM (active),,,
CCN(CC)CCOc1ccccc1C(=O)CCc1ccccc1,42.3,15.8 µM (active),14.1 µM (active),14.1 µM (active),,,
CC[C@]12CCCN3CCc4c(n(c5ccccc45)C(=O)C1)[C@@H]32,62,28.2 µM (active),28.2 µM (active),28.2 µM (active),,,
Clc1ccc2c(c1)CCc1cccnc1C2=C1CCNCC1,49.7,7.08 µM (active),7.94 µM (active),7.94 µM (active),,,
CCCCCCCCOc1ccccc1C(=O)Nc1ccc(C(=O)OCC[N+](C)(CC)CC)cc1,-202,10 µM (active),2.51 µM (active),2.51 µM (active),,,
Nc1c2ccccc2nc2ccccc12,59,,,,inactive,inactive,inactive
CN(C)CCN(Cc1ccc(Cl)cc1)c1ccccn1,58.3,17.8 µM (active),14.1 µM (active),14.1 µM (active),,,
N[C@H](C(=O)O)[C@@H](O)c1ccc(O)c(O)c1,53.3,22.4 µM (active),20 µM (active),20 µM (active),,,
CC(NCCC(c1ccccc1)c1ccccc1)c1ccccc1 (stereo not drawn),-189,2 µM (active),2.51 µM (active),2.51 µM (active),,,
CN1CCCN=C1COC(=O)C(O)(c1ccccc1)C1CCCCC1 (stereo not drawn),75.7,12.6 µM (active),12.6 µM (active),12.6 µM (active),,,
COc1cc2c(cc1OC)-c1cc(=Nc3c(C)cc(C)cc3C)n(C)c(=O)n1CC2,20.5,15.8 µM (active),15.8 µM (active),15.8 µM (active),,,
CN(C)CCOC1=Cc2ccccc2Sc2ccc(Cl)cc21,46.9,15.8 µM (active),12.6 µM (active),12.6 µM (active),,,
C=CCc1ccccc1OCC(O)CNC(C)C (stereo not drawn),42.4,28.2 µM (active),25.1 µM (active),25.1 µM (active),,,
O=C(CCC1CCN(Cc2ccccc2)CC1)c1ccc2c(c1)NCCCC2,114,7.08 µM (active),7.08 µM (active),7.08 µM (active),,,
O=C1OC2(c3ccccc31)c1cc(I)c(O)c(I)c1Oc1c2cc(I)c(O)c1I,162,,,39.8 µM (active),inactive,inactive,
Fc1ccc(C(c2ccc(F)cc2)N2CCN(C/C=C/c3ccccc3)CC2)cc1,37.6,12.6 µM (active),11.2 µM (active),11.2 µM (active),,,
CN1CCCC(CC2c3ccccc3Sc3ccccc32)C1 (stereo not drawn),-153,5.62 µM (active),3.16 µM (active),3.16 µM (active),,,
C/C(=C(/OCCOc1ccc(Cl)cc1)c1ccc(Cl)cc1Cl)n1ccnc1,81.6,39.8 µM (active),,39.8 µM (active),inactive,,

SMILES,efficacy [1] [%],AC50 [2],AC50 [3],AC50 [4],outcome [3],outcome [2],outcome [4]
COc1cccc(CCc2ccccc2OCC(CN(C)C)OC(=O)CCC(=O)O)c1 (stereo not drawn),95.8,1.78 µM (active),2 µM (active),2 µM (active),,,
CN(CCCN1c2ccccc2CCc2ccccc21)CC(=O)c1ccc(Cl)cc1,78.9,22.4 µM (active),25.1 µM (active),25.1 µM (active),,,
CCN(CCCc1ccccc1)CCCc1ccccc1,48.4,5.62 µM (active),4.47 µM (active),4.47 µM (active),,,
CCCCOc1cc(C(=O)NCCN(CC)CC)c2ccccc2n1,119,12.6 µM (active),10 µM (active),10 µM (active),,,
O=c1c(-c2ccccc2)c1-c1ccccc1,22,39.8 µM (active),39.8 µM (active),39.8 µM (active),,,
CCCCC1C(=O)N(c2ccccc2)N(c2ccc(O)cc2)C1=O (stereo not drawn),73.1,28.2 µM (active),,39.8 µM (active),inactive,,
CCCCOc1ccc(C(=O)CCN2CCCCC2)cc1,94.7,25.1 µM (active),31.6 µM (active),31.6 µM (active),,,
COc1ccc(/C=C/C(=O)c2ccc(OC)cc2OC)cc1,38.6,39.8 µM (active),,39.8 µM (active),inactive,,
CCCCOc1ccc(OCCCN2CCOCC2)cc1,94.1,25.1 µM (active),22.4 µM (active),22.4 µM (active),,,
COc1cc(N)c(Cl)cc1C(=O)NC1CCN(Cc2ccccc2)CC1,43.1,31.6 µM (active),,39.8 µM (active),inactive,,
NC1(c2ccc(-c3nc4ccn5c(=O)[nH]nc5c4cc3-c3ccccc3)cc2)CCC1,104,2.82 µM (active),2.51 µM (active),2.51 µM (active),,,
CCN(CC)CCCN(c1ccccc1)C1Cc2ccccc2C1,47.4,3.55 µM (active),3.55 µM (active),3.55 µM (active),,,
CCN(CC)CCOc1ccc(Cc2ccccc2)cc1,70.7,7.94 µM (active),3.55 µM (active),3.55 µM (active),,,
O=C(Nc1ccccc1)OCC(CN1CCCCC1)OC(=O)Nc1ccccc1 (stereo not drawn),31.7,10 µM (active),10 µM (active),10 µM (active),,,
CN(C)c1ccc(C(=C2C=CC(=[N+](C)C)C=C2)c2ccccc2)cc1,-236,0.891 µM (active),0.708 µM (active),0.708 µM (active),,,
c1ccc(OCc2ccc(CCCN3CCOCC3)cc2)cc1,89.3,22.4 µM (active),20 µM (active),20 µM (active),,,
CCCCN(CCCC)CC(O)c1cc(Cl)cc2c1-c1ccc(Cl)cc1/C2=C/c1ccc(Cl)cc1 (stereo not drawn),120,39.8 µM (active),39.8 µM (active),39.8 µM (active),,,
CC1=C(CC(=O)O)c2cc(F)ccc2/C1=C\c1ccc(S(C)=O)cc1 (stereo not drawn),55.9,,,,inactive,inactive,inactive
CCCCCCCCNC(C)C(O)c1ccc(SC(C)C)cc1 (stereo not drawn),48.4,14.1 µM (active),11.2 µM (active),11.2 µM (active),,,
[O-][n+]1ccccc1SSc1cccc[n+]1[O-],40.7,1.26 µM (active),1.26 µM (active),1.26 µM (active),,,
CN(C)CCOC(c1ccccc1)c1ccccc1,60.8,20 µM (active),17.8 µM (active),17.8 µM (active),,,
CN1CCN(CCCN2c3ccccc3Sc3ccc(S(=O)(=O)N(C)C)cc32)CC1,146,2.51 µM (active),2.24 µM (active),2.24 µM (active),,,
O=C(c1ccc(F)cc1)C1CCN(CCn2c(=S)[nH]c3ccccc3c2=O)CC1,48.9,35.5 µM (active),17.8 µM (active),17.8 µM (active),,,
O=C(OCC(O)CO)c1ccccc1Nc1ccnc2cc(Cl)ccc12 (stereo not drawn),41.9,39.8 µM (active),20 µM (active),20 µM (active),,,
COc1ccc(-n2nc(CCC(=O)N(C)O)cc2-c2ccc(Cl)cc2)cc1,77.8,11.2 µM (active),10 µM (active),10 µM (active),,,
CSc1ccc(/C=C2/C(C)=C(CC(=O)O)c3cc(F)ccc32)cc1,33.8,,,,inactive,inactive,inactive
